# Sampled rows, rich in hits. Any-hit rate of the full collection: about 3%.
# HEK293 viab – counter-screen for SNCA expression inhibitors: cell viability; HEK-293-SNCA-luc viability, GF-AFC fluorescence, 24 h; Potency, µM (top dose mostly 57.1 µM), inactives show at the top dose activity change, negative = cytotoxicity, hits mostly cytotoxic; hit rate 0.12% among 150,000; AID 1671193;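 also: potency is read from the fitted curve at half-maximal effect; 0% = DMSO-treated cells and -100% = medium-only wells without cells; nearly all actives have a fitted effect of over 30% in size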
#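 Cytotoxicity counterscreen: after 24 h compound treatment of genome-edited SNCA-luciferase HEK-293 cells, live-cell protease substrate GF-AFC read by fluorescence after 30 min; activity scaled between DMSO (0%) and medium-only (-100%), curves Hill-fitted.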
# SNCA expr inh – SNCA gene expression inhibition. AID 1671194. hit rate 0.17% among 140,000. Potency, µM (doses to about 57.2 µM), without a hit: at the highest dose activity change, negative = inhibition, actives largely listed as inhibitors. HEK-293 SNCA-luciferase knock-in, luminescence, 24 h;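 also: potency is read from the fitted curve at half-maximal effect; plate controls were DMSO cells for no effect and cell-free wells for full effect; nearly all actives have a fitted effect of over 45% in size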
# IP6K1 inhibitor – IP6K1 kinase inhibition. Q92551. activity change, % (series mostly up to about 58 µM). hit rate 0.81% among 140,000. IP6K1 kinase, ADP-Glo luminescence, 2 h; hits give low values; in the data active = activity change below about -25%; also: % is scaled to controls: 0 for no effect and ±100 for the full control effect
#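 ADP-Glo luminescence measures ADP made by human IP6K1 during a 2 h RT reaction with ATP/IP6 (mix at 1.3 mM/130 uM); top library doses 57.5 and 19.1 uM final.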
# KDM5B inh – inhibitors of human KDM5B histone demethylase | KDM5B demethylase, FDH-coupled NADH fluorescence (FDH is formaldehyde dehydrogenase) | hit rate 2.6% among 220,000 | Q9UGL1 | AID 1347165 | Potency, µM (top dose mostly 57.7 µM), most hits filed as inhibitors; also: potency is read from the fitted curve at half-maximal effect; 0% is about no effect; nearly all actives have a fitted effect of over 70% in size
# Target sequence (Q9UGL1 whole entry, looked up): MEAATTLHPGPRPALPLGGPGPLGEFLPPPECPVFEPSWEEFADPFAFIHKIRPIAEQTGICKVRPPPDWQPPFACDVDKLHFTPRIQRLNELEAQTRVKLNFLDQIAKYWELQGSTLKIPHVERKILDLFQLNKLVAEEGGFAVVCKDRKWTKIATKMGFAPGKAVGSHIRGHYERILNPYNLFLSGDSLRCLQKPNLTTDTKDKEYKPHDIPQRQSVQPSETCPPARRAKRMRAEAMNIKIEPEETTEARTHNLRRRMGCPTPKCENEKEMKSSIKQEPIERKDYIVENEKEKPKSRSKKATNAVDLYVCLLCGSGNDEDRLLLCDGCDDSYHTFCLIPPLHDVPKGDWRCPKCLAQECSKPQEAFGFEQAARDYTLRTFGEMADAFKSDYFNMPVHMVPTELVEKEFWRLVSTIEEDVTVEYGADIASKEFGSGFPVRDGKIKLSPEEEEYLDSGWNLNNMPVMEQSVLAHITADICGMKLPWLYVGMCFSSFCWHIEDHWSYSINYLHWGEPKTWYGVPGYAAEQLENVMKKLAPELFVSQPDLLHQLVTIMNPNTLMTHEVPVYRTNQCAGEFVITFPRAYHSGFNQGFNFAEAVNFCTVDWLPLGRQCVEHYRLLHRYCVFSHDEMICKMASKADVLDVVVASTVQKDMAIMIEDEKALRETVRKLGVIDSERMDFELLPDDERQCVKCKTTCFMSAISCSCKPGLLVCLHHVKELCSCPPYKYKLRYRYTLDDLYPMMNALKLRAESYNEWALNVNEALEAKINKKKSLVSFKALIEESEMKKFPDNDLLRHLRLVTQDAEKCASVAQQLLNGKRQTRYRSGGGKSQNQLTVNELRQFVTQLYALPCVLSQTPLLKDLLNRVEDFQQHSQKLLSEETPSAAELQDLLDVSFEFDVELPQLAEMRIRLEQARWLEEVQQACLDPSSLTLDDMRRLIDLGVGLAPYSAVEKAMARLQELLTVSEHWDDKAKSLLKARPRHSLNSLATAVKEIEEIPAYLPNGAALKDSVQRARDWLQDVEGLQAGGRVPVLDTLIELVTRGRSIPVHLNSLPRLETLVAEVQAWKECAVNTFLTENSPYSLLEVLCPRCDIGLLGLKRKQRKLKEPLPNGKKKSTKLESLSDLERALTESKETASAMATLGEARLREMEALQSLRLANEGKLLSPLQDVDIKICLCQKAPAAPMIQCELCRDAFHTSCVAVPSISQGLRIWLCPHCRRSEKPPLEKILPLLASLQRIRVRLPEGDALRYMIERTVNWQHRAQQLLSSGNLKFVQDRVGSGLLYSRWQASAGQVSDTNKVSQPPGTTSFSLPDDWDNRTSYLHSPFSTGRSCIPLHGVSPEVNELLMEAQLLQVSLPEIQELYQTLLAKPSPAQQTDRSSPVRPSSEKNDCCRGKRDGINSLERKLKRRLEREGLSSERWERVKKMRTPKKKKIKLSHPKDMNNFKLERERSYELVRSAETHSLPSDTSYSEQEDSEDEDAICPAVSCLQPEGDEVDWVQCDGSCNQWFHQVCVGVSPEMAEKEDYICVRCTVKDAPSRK
#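 Inhibition is measured as reduced NADH fluorescence generation from FDH coupling to formaldehyde release. Truncated KDM5BΔAP at 200 nM final acts on H3K4me3 peptide (12.5 µM in substrate mix) in pH 7.5 HEPES buffer with Tween-20, 30 min, room temperature.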
# * marks the source's active call; other numbers are inactive results; i = inactive; u = inconclusive; x = no result shown; ! = not active in a repeat; [ ] = another dose, or the depositor's remark. Unless noted, calls follow the shape of the dose curve; as a rule, active = well fitted curve in the direction sought with a large enough effect; inconclusive = small, poorly fitted or top-dose-only effect, or another doubt; inactive = no such curve, though single readings can be large; an effect the other way counts as inactive or inconclusive.
SMILES,HEK293 viab,SNCA expr inh,IP6K1 inhibitor,KDM5B inh
O=C(NCc1nnc2cc(-c3nc(C4CC4)no3)ccn12)C1CCC1,-10%,u,-1,25µM*
COc1ccc(NC(=O)C2(C)CCc3cnc(N4CCOCC4)nc32)cn1 (stereo unspecified),-17%[87.6 µM],-4%[87.6 µM],10,35µM*
COc1ccccc1-c1cc(C(=O)NCCc2ccc(F)cc2)nn2cccc12,-5%,u,-8,x
Cc1ccc(-c2c(C(=O)NCCc3ccccc3F)nc3sccn23)cc1,-17%,-7%,24,x
COc1ccccc1CNC(=O)C1CCCN(c2nccc(Nc3ccccc3OC)n2)C1 (stereo unspecified),1%[12.5 µM],-23%,5,x
CN(C)c1ccc(C(=O)NC2CCCN(c3cc(-c4ccccc4)[nH]n3)C2)cc1 (stereo unspecified),-26%,29%,7,i
Cc1nc(CN2C[C@H](C(=O)Nc3ccccc3)C[C@@H]2c2ccc(F)cc2)cs1,-13%[87.6 µM],-14%[87.6 µM],-4,35µM*
Cc1ccc(CN2CCCC(c3nn(-c4ccc(Cl)cc4)c(=O)[nH]3)C2)cc1 (stereo unspecified),11%,1%,-3,i
C#CCNC(=O)c1nc(-c2ccccc2)c2ccccn12,-2%[87.6 µM],-2%[87.6 µM],26,32µM*
CCc1noc(-c2cccn3c(CNC(=O)c4ccccc4F)nnc23)n1,-9%,-19%,-1,32µM*
COc1ccc(NC(=O)CCC2CCCN(S(=O)(=O)c3cccc(F)c3)C2)c(OC)c1 (stereo unspecified),-30%,-14%,-6,x
O=C(c1ccc(-c2ncc3cnc(C4=CCOCC4)cn23)cc1)N1CCc2ccccc2C1,-27%[87.6 µM],8%[87.6 µM],-3,28µM*
Cn1ncc2c(C(=O)NCc3cccc(Cl)c3)cc(-c3ccccc3F)nc21,x,x,14,x
O=C(NCc1ccc(Cl)cc1)c1cc(-c2ccc(Cl)cc2Cl)c2nncn2n1,-12%[12.5 µM],-1%,4,x
O=C(Nc1ccccc1)N1CCC(Oc2ccccc2-c2nc(-c3ccccc3)no2)C1 (stereo unspecified),-29%,-23%,-8,32µM*
Cc1cn2nc(C(=O)NCc3ccccc3F)cc2c(N2CCSCC2)n1,0%,u,-4,u
CC(=O)N1CCN(c2cc(-c3noc([C@@H]4CCCN4Cc4ccc(C(F)(F)F)cc4)n3)ccn2)CC1,-20%,u,12,28µM*
CNc1ccc(C)cc1C(=O)NC(C(=O)O)c1c(C)n[nH]c1C (stereo unspecified),-7%,14%,-9,32µM*
CC(C)c1noc(-c2cccn3c(CNC(=O)c4ccccc4)nnc23)n1,2%,-9%,4,22µM*
CC(C)(Oc1nn(CC2CCOCC2)c2ccccc12)C(=O)NCCc1cccnc1,-6%[87.6 µM],-14%[87.6 µM],-6,u
O=C(NC1CC1)C1CCN(C(=O)c2ccc(-c3cccs3)cc2)CC1,x,x,17,x
FC(F)(F)c1ccccc1-c1cc(-c2cccnc2)c2cncn2c1,1%[87.6 µM],u,-11,u
O=C(NCc1ccccc1)N1CCC2(CC1)N(Cc1cccc(F)c1)C(=O)CS2=O (stereo unspecified),3%,-1%,-12,x
Cc1nn2c(c1-c1ccccc1C(N)=O)N(CCCc1ccccc1)CCC2,u,1.4µM*,12,32µM*
O=C(NCCc1ccc(F)cc1)C1CCCN(Cc2cccc(-c3cccs3)c2)C1 (stereo unspecified),x,x,0,x
SMILES,HEK293 viab,SNCA expr inh,IP6K1 inhibitor,KDM5B inh
COc1ccccc1-c1cnc2n[nH]c(-c3sccc3C)c2n1,11%[87.6 µM],0%[87.6 µM],36,u
COc1ccc(CC(=O)OCC(=O)c2ccc3c(c2)OCCCO3)cc1,x,x,x,i
O=C(NC1CCCN(c2ccc3nnc(-c4ccccc4)n3n2)C1)c1ccccn1 (stereo unspecified),x,x,-6,x
CSc1ccc(/C=C/c2nc3ccccc3n2S(=O)(=O)c2cccc(Cl)c2)cc1,-4%,u,-41*,u
COc1cccc(NC(=O)Cn2c(C)ccc(NC(=O)Nc3ccc(C)cc3)c2=O)c1,-1%,106%,-6,28µM*
COCCNc1ncc(-c2ccc(O)cc2)c2c1OCC2,-1%[87.6 µM],162%[87.6 µM],-16,32µM*
Nc1ncccc1CNC(=O)[C@H]1CCC[C@H](O)C1,3%,8%,18,25µM*
COc1ccc2c(c1)CN(CC=C(C)C)C(=O)CCN2CC(O)Cc1ccccc1 (stereo unspecified),x,x,-16,x
O=C(CNC(=O)c1cccc(-c2ccc(C(F)(F)F)cc2)c1)NCC(F)F,-2%,4%,1,x
Cc1nc2scc(CC(=O)NCC(C)C)n2c(=O)c1-c1cc(C)n(-c2cccc(Cl)c2)n1,1%,13%,-16,u
Cc1noc(C)c1-c1cc2c(cc(C)n2C)c(N2CCN(c3ccccn3)CC2)n1,-7%[87.6 µM],-19%[87.6 µM],-11,32µM*
COc1ccc([C@@H](NC(=O)c2ccc3nccn3c2)C2CC(O)C2)cn1 (stereo partly specified),6%,-4%,16,20µM*
CC1(COc2ccccc2)COc2ccc(C(=O)NCc3ccccc3)cc2N1 (stereo unspecified),u,u,19,u
COc1ccc(-n2cc(CN3CCC(O)CC3)c(-c3cccc(F)c3)n2)cc1,-11%,54%,13,28µM*
COc1cccc(-c2ccc(CN3CCCC(c4nc5ccc(C)cc5c(=O)[nH]4)C3)cc2)c1 (stereo unspecified),-21%,u,-1,35µM*!
C=C1C(=O)O[C@@H]2/C=C(\C)C(=O)/C=C/[C@](C)(O)C[C@@H](OC(=O)C(C)C)[C@@H]12,9.3µM*,x,-1,x
O=C(NCCc1ccc(Cl)cc1)c1nc2sccn2c1-c1cccnc1,6%,23%,17,x
Cc1ncc(-c2ccc(S(=O)(=O)Nc3cccc(Cl)c3C)cc2)o1,x,x,x,i
Cc1ccc(C(=O)NC2CCN(c3cc(-c4cccs4)[nH]n3)CC2)cc1F,-13%,9%,15,u
O=C(NCCN[S+](=O)([O-])c1cccc(C(F)(F)F)c1)c1ccc(-c2cncnc2)cc1,x,x,15,x
O=C1COc2ccc(Nc3cccc(F)c3)nc2CN1CCOc1ccccc1,-10%[87.6 µM],-26%[87.6 µM],-13,u
COc1cccc(CN2Cc3nc(-c4cc(Cl)ccc4OC)ccc3OCC2=O)c1,-2%[87.6 µM],-22%[87.6 µM],-9,35µM*
COc1ncccc1-c1cc(-c2cccnc2)c2cncn2c1,-3%[87.6 µM],23%[87.6 µM],-18,35µM*
COc1ccc(CNC(=O)C2=CC(c3ccc(OC)c(OC)c3)=NS(=O)(=O)N2C)cc1,6%,9%,-10,i
Cc1noc2c(NC(C)C)cc(-c3cccs3)nc12,2%[87.6 µM],-5%[87.6 µM],-24,i
O=c1cc(-c2cccnc2)oc2c(-c3ccccc3F)nccc12,-17%[87.6 µM],u,-11,35µM*
CCOC(=O)[C@@H]1CN(C(=O)OCC(C)C)[C@H]2c3ccc(OC)cc3O[C@@H]12,x,x,2,x
O=C(Cn1ccn2nc3c(c2c1=O)CCCC3)NCc1ccccc1,-1%,u,-14,25µM*
